# Source: PubChem (National Center for Advancing Translational Sciences (NCATS))
# This is one part of a sample in which hits are shown more often than they occur.
# HttQ103 aggreg: mutant huntingtin aggregation inhibition; PC12 HttQ103-GFP aggregates, Acumen cytometry, 40 h; Potency, µM (doses to about 46.1 µM), hits mostly inhibitors; 220,000 compounds, 1.1% hits; AID 1688; further: nearly all actives have a fitted effect of over 60% in size
#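 Steps: seed 1500 PC12 HTTQ103-GFP cells/well; add tebufenozide, 100 nM final; add compound titration; add ATPLite reagent; quantify GFP aggregates by laser scanning cytometry.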
# PI4K2A block: blocks human PI4K2A kinase activity; Q9BTU6; purified PI4K2A, ADP-Glo luminescence, 1 h; active compounds read low; activity change, negative = inhibition, % at 76.9 µM; 420,000 compounds, 0.13% hits; in the data active means activity change below about -50%; inconclusive means mostly about -30% to -49%
#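 Compounds are screened against recombinant PI4K2A using PI as substrate and ATP, the latter dispensed at 300 microM. Reactions run one hour at ambient temperature before ADP-Glo detection; full inhibition defined by wells lacking enzyme.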
# HTT cytoprotect: protects HTT-Q103 PC12 cells, measured by ATP | PC12 HTT-Q103 induced, cytoprotection, ATP luminescence, 40 h | Potency, µM (series often up to 56.4 µM), usual class: activators | 230,000 compounds, 0.14% hits | AID 1471; further: nearly all actives have a fitted effect of over 45% in size
#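 Stable PC12 Q103-GFP cells in serum-supplemented, phenol red-free DMEM; induction by tebufenozide at 100 nM final; compound dose series; cell viability quantified luminescently from ATP.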
# GALK inhibitor: inhibitors of human galactokinase; P51570; Purified GALK, Kinase-Glo residual ATP luminescence; Potency, µM (highest dose often 57.5 µM), most hits filed as inhibitors; 270,000 compounds, 0.007% hits
# Target sequence (P51570 whole entry, looked up): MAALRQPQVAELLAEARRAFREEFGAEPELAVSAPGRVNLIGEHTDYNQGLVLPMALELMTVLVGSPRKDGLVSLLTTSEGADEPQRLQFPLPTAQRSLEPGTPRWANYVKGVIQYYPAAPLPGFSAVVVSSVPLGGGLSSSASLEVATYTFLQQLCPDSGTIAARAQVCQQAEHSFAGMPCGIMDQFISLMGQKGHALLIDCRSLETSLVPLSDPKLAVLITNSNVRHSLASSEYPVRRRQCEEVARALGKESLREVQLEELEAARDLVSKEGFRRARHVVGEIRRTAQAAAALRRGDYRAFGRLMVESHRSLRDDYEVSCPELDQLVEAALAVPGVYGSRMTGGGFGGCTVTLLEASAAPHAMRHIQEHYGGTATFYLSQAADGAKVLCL
#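 Kinase-Glo Plus luminescence measured ATP left after a 1 h room-temperature reaction. The reaction used 5 nM GALK, 100 uM galactose and 35 uM ATP at pH 8.0 (20 mM HEPES, 5 mM MgCl2, 60 mM NaCl, 1 mM DTT, 0.01% BSA).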
# Hits are given with their value; 0 = inactive; ? = inconclusive; - = no result given; [ ] = remark or other dose. Unless noted, the call rests on the fitted dose curve; in most records, active means well fitted curve in the direction sought with a large enough effect; inconclusive means small, poorly fitted or top-dose-only effect, or another doubt; inactive means no such curve, though single readings can be large; an effect the other way counts as inactive or inconclusive.
SMILES,HttQ103 aggreg,PI4K2A block,HTT cytoprotect,GALK inhibitor
Clc1ccccc1-c1nnc2sc(-c3ccc4c(c3)OCO4)nn12,0,0,0[1.9 µM],0
CCOc1cc(/C=N/NC(=O)c2ccccn2)ccc1OC(=O)c1cccs1,-,0,-,0
CCOC(=O)CSc1nc2ccccc2c(=O)n1CC,0,0,0[0.074 µM],0
COc1ccc(-c2cc(CNC(C)=O)on2)cc1,0,0,0,0
COc1ccc(-c2nc3ccc([N+](=O)[O-])cc3[nH]2)cc1,?,0,0[0.074 µM],0
O=C(c1ccco1)N1CCN(Cc2ccc(Cl)cc2)CC1,0,-65,0,0
CN(C)CCCN(C(=O)CCOc1ccccc1)c1nc2c(F)cccc2s1,12.6µM,0,0,0
O=C(NCc1ccncc1)c1ccc(Oc2ccccc2)cc1,11.2µM,0,0[10 µM],0
CC1=CC2(C(Cc3ccccc3)N(CC3CC3)C(=NC(=O)c3ccccc3)N2C(=O)OCc2ccccc2)n2c(=O)n(-c3ccccc3)c(=O)n2C1 (stereo unspecified),-,0,-,-
COc1ccccc1N1CCN(Cc2ccc(OC)c(OC)c2OC)CC1,0,0,0,0
O=C(c1cccs1)C1CCN(c2ncnc3sccc23)CC1,-,0,-,-
C[C@@H]1O[C@@H](OC[C@@H]2O[C@@H](Oc3c(-c4ccc(O)c(O)c4)oc4cc(O)cc(O)c4c3=O)[C@H](O)[C@H](O)[C@@H]2O)[C@H](O)[C@H](O)[C@@H]1O,-,-,0,-
COC(=O)[C@H]1O[C@@H](c2cc(OC)c(C)c(OC)c2OCc2ccccc2)[C@H](C)[C@@H]2O[C@]12C,-,-,0,-
CCOC(=O)C(=O)CCc1ccccc1,-,0,-,-
COc1cc(C(C)=O)ccc1OCCCN1CCC(c2noc3cc(F)ccc23)CC1,-,0,-,-
Cc1cc(Nc2cccc(C(F)(F)F)c2)n2nc(C)nc2n1,0,0,0,0
O=C(Nc1ccccc1C(=O)O)c1ccc(NC(=O)c2ccc(Br)o2)cc1,0[1.84 µM],0,2.2µM,0
COc1ccc2[nH]cc(CCNc3ncncc3-c3ccccc3C)c2c1,-,-,0,-
COc1ccccc1NC(=O)OCCN1CCCC12CCC(c1ccccc1)CC2 (stereo unspecified),-,0,-,-
CCOC(=O)N1CCC(Nc2ccc(Cl)cc2N)CC1,-,0,-,-
Cc1nn(Cc2ccc(C(=O)Nc3nc4c(C)cccc4s3)o2)c(C)c1Br,18µM,0,0,-
O=C(CNC(=O)c1ccccc1F)N/N=C/c1cc(Br)ccc1OC(=O)/C=C/c1ccco1,10µM,0,-,0
CC(=O)[C@@H]1[C@H]2[C@H](C(=O)[C@H]3OC[C@@H]2O3)[C@H]2C=Cc3ccccc3N21,-,-,0[1.9 µM],-
CC(C)(C)c1cc(C=O)cc(C(C)(C)C)c1O,-,0,-,-
CCN(CC)c1ccc(NC(=O)c2cc(OC)cc(OC)c2)c(C)c1,3.16µM,0,0[0.074 µM],0
SMILES,HttQ103 aggreg,PI4K2A block,HTT cytoprotect,GALK inhibitor
COC(=O)c1sc(NC(=O)c2ccco2)nc1C,0,0,0,0
Cc1ccc(CNC2CCC23CCC(c2ccccc2)CC3)o1 (stereo unspecified),-,0,-,-
Brc1ccccc1-c1nnc2sc(-c3ccc4c(c3)OCCO4)nn12,25µM,0,0,0
Cc1sc2nc(CN3CCCC3)nc(Cl)c2c1C,12.6µM,0,0[10 µM],0
O=C(Nc1cnn(Cc2ccc(F)cc2)c1)c1cc(-c2ccc(Br)cc2)on1,-,-,0,-
CCCCn1c(CN2CCN(c3cccc(Cl)c3)CC2)nc2c1c(=O)n(C)c(=O)n2C,0,0,0[0.074 µM],0
N#Cc1ccc(-c2nc3ccc(Br)cc3c(=O)n2O)cc1,-,0,-,0
Cc1cccc2sc(N(Cc3cccnc3)C(=O)CCOc3ccccc3)nc12,-,-58.8,-,-
Cc1sc(NC(=O)c2ccco2)nc1-c1ccc2c(c1)CC(C)N2C(=O)C1CC1 (stereo unspecified),16µM,0,0,0
COc1ccc(CN(CCN2CCOCC2)C(=O)c2cc(F)ccc2C)cc1OC,-,0,-,-
C#CCn1c(=NC(=O)c2ccc(S(=O)(=O)N3CCc4ccccc4C3)cc2)sc2cc(S(N)(=O)=O)ccc21,10µM,0,0[10 µM],0
CCN1C(=C(C#N)C#N)C=Cc2cc(C)ccc21,0,0,0,0
CCc1nc2cc(Cl)c(Cl)cc2[nH]1,11µM,0,0[0.074 µM],0
O=C(Nc1nc(COc2ccccc2)cs1)C12CC3CC(CC(C3)C1)C2,11µM,0,0,0
O=C(CNC(=O)c1ccccc1Br)N/N=C\c1cc([N+](=O)[O-])cc(Br)c1O,-,0,-,0
C/C(CCN1CCCc2nc(C)c(C)cc21)=N\O[C@@H](C)c1cn([C@H](CO)Cc2ccccc2)nn1,-,-,0[10 µM],-
COc1ccc(-c2csc3ncnc(NCCN4CCOCC4)c23)cc1,13µM,0,0,0
COc1ccc(NC(=O)N(Cc2cc3cc(C)ccc3[nH]c2=O)CC2CCCO2)cc1 (stereo unspecified),0[9.22 µM],0,0[10 µM],0
Nc1cccnc1Sc1cccc(Cl)c1,0,-69.3,0,-
CC(=O)c1c(C)oc2ccc(N(C(C)=O)S(=O)(=O)c3ccc(Cl)c([N+](=O)[O-])c3)cc12,11.2µM,0,0,0
CCCn1c(CN(C)Cc2ccccc2)nc2c1c(=O)n(C)c(=O)n2C,22.4µM,0,0[10 µM],0
CCN(CC)c1ccc(NC(=O)c2cccc(OC)c2)c(C)c1,?,0,0,0
Cc1cc(NC(c2cccnc2)c2ccc3cccnc3c2O)no1 (stereo unspecified),?,0,0,0
Cc1cc(NC(=O)c2cc(-c3ccccc3)on2)no1,0,0,0,0
COC(=O)c1ccc2c(c1)C(C)(C)C(/C=C/c1ccccc1O)=[N+]2C,3.5µM,0,0,0
SMILES,HttQ103 aggreg,PI4K2A block,HTT cytoprotect,GALK inhibitor
COC(=O)C[C@@H]1CC[C@H]2[C@@H](COc3ccc(NC(=O)c4ccc(Cl)cc4)cc3C(=O)N2C)O1,-,0,-,-
Cc1nc(N)c(C#N)c(-c2cccnc2)c1C,6.31µM,0,0[10 µM],0
Cc1ccc(Oc2ccc(C(=O)NCc3ccncc3)cc2)cc1,11.2µM,0,0,0
O=C(O)c1cccc(NS(=O)(=O)c2ccc(C3CCCCC3)cc2)c1,-,0,-,0
Cc1ccccc1N1CCN(S(=O)(=O)c2ccc3oc(=O)ccc3c2)CC1,10µM,0,0[10 µM],0
CCn1c(SCC(=O)c2ccc(-c3ccccc3)cc2)nnc1-c1ccccc1OC,-,0,-,-
OC(CNc1ccccc1)COc1ccc(OCC(O)CNc2ccccc2)cc1 (stereo unspecified),11.2µM,0,0,0
N=c1ccn(Cc2ccc(Cl)cc2Cl)cc1,7.08µM,0,0,0
COc1cccc(-n2nnc3c(=O)n(Cc4c(F)cccc4Cl)cnc32)c1,3.16µM,0,0[0.074 µM],0
NC(=O)C1CC2(NC(=O)NC2=O)c2cc(F)ccc2O1 (stereo unspecified),0,-,0,-
O=c1[nH]cnc2nc(-c3ccccc3)c(-c3ccccc3)nc12,14.1µM,0,0[10 µM],0
Cc1ccccc1C(=O)N1CCN(C(c2ccccc2)c2ccccc2)CC1,0[9.22 µM],0,0[10 µM],0
O=C1CCC[C@H]2Cc3nc4cccc(Cl)c4cc3C[C@]23CCCN13,-,0,-,-
O=C(CSCc1ccc(C(=O)O)cc1)Nc1ccc2ccccc2c1,40µM,0,-,0
CC(=O)c1c(C)oc2ccc(N(C(C)=O)S(=O)(=O)c3ccc(Br)cc3)cc12,-,0,-,-
